# Results filed as inconclusive are left out. For some assays here: Measured potencies and affinities stand elsewhere. Calls of active or inactive are those of the source.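 Rule for the calls, unless noted: active = compounds killing one labelled cell type while sparing the other, by normalised counts and ratio limits, not self-fluorescent; inactive = the rest.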
# Experiments:
# [1] = EMT-state selective cytotoxicity in co-culture – imaging, PC-3E GFP, TEM4-18 mCherry, primary screen (AID 1345086); conditions: PC-3E GFP / TEM4-18 mCherry co-culture, imaging cell counts, at 1 µM; for red/green cell ratio (normalised): actives lie on both sides, counts scaled to control wells, 1 = unselective;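 for all read-outs here: cells exposed to compound for 72 h before imaging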;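 for red/green cell ratio (normalised): normalised mesenchymal count divided by normalised epithelial count so high means epithelial killing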
# [2] = target: Mitogen-activated protein kinase 7 (Homo sapiens) (UniProt Q13164); assay: Gal4-ERK5 driven luciferase induction – cell-based, HTS, primary screen (AID 1508626;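 active = luciferase signal above three times the same-plate solvent-only control wells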;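 note: luciferase driven by Gal4-ERK5 fusion binding five Gal4 sites before minimal TATA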); conditions: HeLa Gal4-ERK5 transactivation, 18 h, at 5 µM, stronger effect = higher value
# Mitogen-activated protein kinase 7 (Homo sapiens), sequence (Q13164 whole entry, looked up, the tested form may be a part): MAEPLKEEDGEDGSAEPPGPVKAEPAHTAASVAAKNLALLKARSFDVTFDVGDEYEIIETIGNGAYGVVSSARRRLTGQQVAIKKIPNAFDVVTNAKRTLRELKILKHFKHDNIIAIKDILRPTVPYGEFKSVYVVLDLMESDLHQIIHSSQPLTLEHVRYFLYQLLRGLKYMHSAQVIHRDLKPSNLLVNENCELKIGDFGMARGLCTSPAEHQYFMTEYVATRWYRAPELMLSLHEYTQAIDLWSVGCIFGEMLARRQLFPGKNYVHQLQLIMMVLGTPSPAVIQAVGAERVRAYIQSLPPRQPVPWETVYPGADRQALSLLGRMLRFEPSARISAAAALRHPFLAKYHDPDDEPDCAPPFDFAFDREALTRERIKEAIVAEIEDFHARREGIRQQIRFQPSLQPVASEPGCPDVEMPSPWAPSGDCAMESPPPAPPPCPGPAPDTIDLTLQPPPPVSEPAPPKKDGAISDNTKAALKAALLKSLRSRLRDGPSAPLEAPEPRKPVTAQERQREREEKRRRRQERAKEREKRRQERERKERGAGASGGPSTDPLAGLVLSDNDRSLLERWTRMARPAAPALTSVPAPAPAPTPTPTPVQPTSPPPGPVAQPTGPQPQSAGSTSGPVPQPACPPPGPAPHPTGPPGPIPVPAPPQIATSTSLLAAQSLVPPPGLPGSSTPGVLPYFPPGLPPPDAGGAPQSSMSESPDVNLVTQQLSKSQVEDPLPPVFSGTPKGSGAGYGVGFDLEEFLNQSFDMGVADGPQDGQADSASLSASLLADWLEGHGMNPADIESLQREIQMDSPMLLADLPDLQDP
# [3] = blockers of polyQ-driven CASP3 activation – cell-based (AID 1583); conditions: polyglutamine-induced caspase-3 activation, cell assay; stronger effect = higher value;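 tested at 10 µM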
# [4] = yeast 75Q aggregation reduction – 75Q-TubU reporter (AID 1593); conditions: Yeast 75Q polyglutamine aggregation reporter
# [5] = restoration of touch response, mutant HTT neurons – whole organism, C. elegans mechanosensory neurons, N-terminal huntingtin (AID 1599); conditions: C. elegans polyQ-huntingtin mechanosensory neurons, stronger effect = higher value
# [6] = blockers of cytochrome c efflux from mitochondria – biochemical, purified mitochondria (AID 1603); conditions: stronger effect = lower value;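 note: mouse liver mitochondria challenged with calcium chloride; signal normalized to the plate average as 100%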
# [7] = polyglutamine aggregate formation blockers (AID 1604); conditions: polyglutamine-induced protein aggregation inhibition assay; stronger effect = higher value; tested at 2.5 µM
# [8] = rescue of PC12 cells from polyQ htt toxicity – LDH release (AID 1610); conditions: PC12 mutant huntingtin toxicity, final LDH at 4 uM, stronger effect = lower value
# [9] = glutamate transport activators, MN-1 cells, MN-1 cell line (AID 1612); conditions: MN-1 motor neuron cells, stronger effect = higher value;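 note: tested at 1 µM final; 0% = mean of DMSO vehicle wells on each plate; positive means more glutamate uptake than control and negative means less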
# [10] = 75Q-TubH aggregate inhibition, S. cerevisiae, yeast (AID 1616); conditions: S. cerevisiae 75Q-TubH polyglutamine aggregation suppression; stronger effect = higher value
# [11] = target: NAD(+) hydrolase SARM1 (Homo sapiens) (UniProt Q6SZW1); assay: blocking NAD cleavage by SARM1 SAM-TIR – cell lysate, NAD-Glo luminescence (AID 1508614;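 active = compound whose remaining NAD level is above about 45 nM, limit read from the data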;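 note: higher remaining NAD means stronger inhibition of SARM1 NADase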); conditions: SAM-TIR HEK293T lysate NADase, at 1 µM, stronger effect = higher value
# NAD(+) hydrolase SARM1 (Homo sapiens), sequence (Q6SZW1 whole entry, looked up): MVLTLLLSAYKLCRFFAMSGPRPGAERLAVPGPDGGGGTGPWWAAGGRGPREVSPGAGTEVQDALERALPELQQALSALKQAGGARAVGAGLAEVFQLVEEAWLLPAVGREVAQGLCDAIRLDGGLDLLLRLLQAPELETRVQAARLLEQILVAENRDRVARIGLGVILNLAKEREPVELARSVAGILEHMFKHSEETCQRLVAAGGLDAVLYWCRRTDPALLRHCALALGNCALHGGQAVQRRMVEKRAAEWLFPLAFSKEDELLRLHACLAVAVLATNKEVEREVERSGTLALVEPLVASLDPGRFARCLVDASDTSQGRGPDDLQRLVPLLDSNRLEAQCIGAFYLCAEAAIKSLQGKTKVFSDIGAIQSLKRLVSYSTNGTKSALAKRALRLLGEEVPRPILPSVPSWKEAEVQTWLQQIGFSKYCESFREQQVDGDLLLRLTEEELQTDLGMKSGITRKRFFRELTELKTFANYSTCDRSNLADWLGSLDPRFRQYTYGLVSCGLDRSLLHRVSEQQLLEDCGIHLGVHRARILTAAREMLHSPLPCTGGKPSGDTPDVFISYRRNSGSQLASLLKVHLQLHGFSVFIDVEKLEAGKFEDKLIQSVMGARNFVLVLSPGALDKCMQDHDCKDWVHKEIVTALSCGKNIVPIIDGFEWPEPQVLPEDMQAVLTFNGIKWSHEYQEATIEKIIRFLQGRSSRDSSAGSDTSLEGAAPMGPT
# [12] = GFP-Q80 aggregate reduction, neuronal-like cells, cell-based, NGF-treated PC12, GFPQ80 (AID 1614); conditions: PC12 NGF-treated GFP-polyQ80 inclusion reduction;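 note: lower means fewer inclusions and 0 means no inclusions at all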
# [13] = glutamate excitotoxicity neuroprotectants – cell-based, TUNEL DNA degradation staining, MNGlu (AID 1594; call rule not given here); conditions: motor neurons, glutamate-induced death, at 1 µM, stronger effect = higher value
# [14] = P. berghei load reduction in hepatocytes – cell-based, HepG2, luciferase luminescence, HepG2 viability, primary screen (AID 624349; in the data active = parasite load remaining mostly below about 12%, no sharp cut-off; inactive = mostly above about 10%;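 note: 100% = mean of DMSO negative control wells on the same plate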); conditions: P. berghei liver stage in HepG2, luciferase luminescence, concentration not given here; parasite load remaining: stronger effect = lower value; viability: measured here: HepG2 viability without parasites
# [15] = measured here: epithelial PC-3E GFP cell survival
# [16] = measured here: mesenchymal TEM4-18 mCherry cell survival
smiles,measurement,setting,value
CC(=O)O[C@H]1C[C@@H](O)C(C)(C)C2C[C@@H](OC(C)=O)[C@]3(C)C(CC[C@@]4(C)[C@H](c5ccoc5)OC(=O)C5OC543)[C@]21C (stereo partly specified),red/green cell ratio (normalised),[1],0.84 (inactive)
same,normalised cell number,[1]; [15],0.84
same,normalised cell number,[1]; [16],0.7
same,luciferase signal,[2],40 AU (inactive)
COc1ccc([C@H]2COc3c(ccc(O)c3OC)C2)c(OC)c1O,red/green cell ratio (normalised),[1],0.9 (inactive)
same,normalised cell number,[1]; [15],0.99
same,normalised cell number,[1]; [16],0.9
same,luciferase signal,[2],60 AU (inactive)
COc1ccc([C@@H](C)C(=O)c2ccc(O)cc2O)cc1,red/green cell ratio (normalised),[1],1.1 (inactive)
same,normalised cell number,[1]; [15],0.96
same,normalised cell number,[1]; [16],1.05
same,luciferase signal,[2],20 AU (inactive)
CC(=O)O[C@H]1C[C@@H](OC(C)=O)C(C)(C)C2C[C@@H](O)[C@]3(C)C(CC[C@@]4(C)[C@H](c5ccoc5)OC(=O)[C@H]5O[C@]543)[C@]21C (stereo partly specified),red/green cell ratio (normalised),[1],0.99 (inactive)
same,normalised cell number,[1]; [15],0.87
same,normalised cell number,[1]; [16],0.86
same,luciferase signal,[2],28 AU (inactive)
CC1(C)C(=O)[C@@H]2C[C@@]3(O)C4=CC(=O)O[C@@H](c5ccoc5)[C@]4(C)CCC3C(C)(C2=O)[C@H]1CC(=O)O (stereo partly specified),red/green cell ratio (normalised),[1],1 (inactive)
same,normalised cell number,[1]; [15],1.01
same,normalised cell number,[1]; [16],1.01
same,luciferase signal,[2],20 AU (inactive)
OCC(S)CS (stereo unspecified),inhibition,[3],11.1%
same,score,[4],-0.34
same,rescue above control,[5],28.1
same,cytochrome c release ratio,[6],0.92
same,inhibition of aggregation,[7],68.7%
same,normalised LDH release,[8],0.667
same,glutamate uptake change,[9],23.2%
same,aggregation suppression score,[10],-0.815
same,red/green cell ratio (normalised),[1],1.01 (inactive)
same,normalised cell number,[1]; [15],0.72
same,normalised cell number,[1]; [16],0.73
same,remaining NAD,[11],10 nM (inactive)
same,luciferase signal,[2],92 AU (inactive)
CC(=O)Oc1ccc2c(c1C(C)C)CCC1C(C)(C)CCC[C@]21C (stereo partly specified),red/green cell ratio (normalised),[1],0.8 (inactive)
same,normalised cell number,[1]; [15],1.07
same,normalised cell number,[1]; [16],0.86
same,luciferase signal,[2],20 AU (inactive)
CC(=O)Oc1cc(C)c2c(c1C(OC(C)=O)OC(C)=O)Oc1c(c(C)c(OC(C)=O)c3c1C(OC(C)=O)OC3=O)OC2=O (stereo unspecified),red/green cell ratio (normalised),[1],0.89 (inactive)
same,normalised cell number,[1]; [15],1.03
same,normalised cell number,[1]; [16],0.92
same,luciferase signal,[2],124 AU (inactive)
O=C(O)c1cc(=O)c(O)c2c(O)c(O)c(O)cc2c1,red/green cell ratio (normalised),[1],0.85 (inactive)
same,normalised cell number,[1]; [15],1.11
same,normalised cell number,[1]; [16],0.94
same,luciferase signal,[2],100 AU (inactive)
COc1ccc(-c2coc3cc(O)ccc3c2=O)c(OC)c1,red/green cell ratio (normalised),[1],1.02 (inactive)
same,normalised cell number,[1]; [15],1.07
same,normalised cell number,[1]; [16],1.08
same,luciferase signal,[2],60 AU (inactive)
COc1ccc(/C=C/C(=O)c2ccc(O)cc2O)cc1,red/green cell ratio (normalised),[1],1.07 (inactive)
same,normalised cell number,[1]; [15],0.93
same,normalised cell number,[1]; [16],0.99
same,luciferase signal,[2],100 AU (inactive)
Cc1c(S(=O)(=O)O)oc2c1C(=O)C(=O)c1c-2ccc2c1CCCC2(C)C,red/green cell ratio (normalised),[1],0.95 (inactive)
same,normalised cell number,[1]; [15],1.24
same,normalised cell number,[1]; [16],1.18
same,luciferase signal,[2],48 AU (inactive)
CNC(C)[C@@H]1CC[C@@H](N)[C@@H](OC2[C@@H](N)C[C@@H](N)[C@H](OC3OC[C@](C)(O)[C@H](NC)[C@H]3O)[C@H]2O)O1 (stereo partly specified),inhibition,[3],-0.7%
same,score,[4],1.63
same,rescue above control,[5],-1.8
same,cytochrome c release ratio,[6],2.33
same,inhibition of aggregation,[7],66.7%
same,glutamate uptake change,[9],1.4%
same,inclusion score,[12],2
same,aggregation suppression score,[10],1.62
same,red/green cell ratio (normalised),[1],1.29 (inactive)
same,normalised cell number,[1]; [15],1.02
same,normalised cell number,[1]; [16],1.32
same,remaining NAD,[11],10 nM (inactive)
same,luciferase signal,[2],28 AU (inactive)
CNc1ccccc1C(=O)N1CCc2c([nH]c3ccccc23)C1=O,red/green cell ratio (normalised),[1],1.01 (inactive)
same,normalised cell number,[1]; [15],0.95
same,normalised cell number,[1]; [16],0.96
same,luciferase signal,[2],56 AU (inactive)
COc1cc2oc3cc(OC)c(OC)c(CC=C(C)C)c3c(=O)c2c(O)c1CC=C(C)C,red/green cell ratio (normalised),[1],0.97 (inactive)
same,normalised cell number,[1]; [15],1
same,normalised cell number,[1]; [16],0.97
same,luciferase signal,[2],72 AU (inactive)
O=c1cc(-c2ccc(O)cc2)oc2cc(O)ccc12,red/green cell ratio (normalised),[1],0.77 (inactive)
same,normalised cell number,[1]; [15],1.28
same,normalised cell number,[1]; [16],0.98
same,luciferase signal,[2],180 AU (active)
COc1cc2oc3cc(OC)c(OC)c(CC=C(C)C)c3c(=O)c2c(OC)c1CC=C(C)C,red/green cell ratio (normalised),[1],0.95 (inactive)
same,normalised cell number,[1]; [15],1.02
same,normalised cell number,[1]; [16],0.97
same,luciferase signal,[2],164 AU (inactive)
COc1ccc(-c2cc(=O)c3c(O)c(OC)c(OC)c(OC)c3o2)cc1OC,red/green cell ratio (normalised),[1],1.15 (inactive)
same,normalised cell number,[1]; [15],0.95
same,normalised cell number,[1]; [16],1.09
same,luciferase signal,[2],112 AU (inactive)
Nc1ccc(C(=O)O)c(O)c1 (tested in a mixture with another compound),inhibition,[3],-9.55%
same,score,[4],1.25
same,protection,[13],60% (active)
same,rescue above control,[5],-2.24
same,cytochrome c release ratio,[6],0.96
same,inhibition of aggregation,[7],69%
same,glutamate uptake change,[9],-12.2%
same,inclusion score,[12],2
same,aggregation suppression score,[10],1.1
same,parasite load remaining,[14],155% (inactive)
same,viability,[14],85.3%
same,red/green cell ratio (normalised),[1],0.93 (inactive)
same,normalised cell number,[1]; [15],1.14
same,normalised cell number,[1]; [16],1.06
same,remaining NAD,[11],10 nM (inactive)
COc1ccc2c(c1)O[C@H]1c3ccc(OC)cc3OC[C@@H]21,red/green cell ratio (normalised),[1],1.06 (inactive)
same,normalised cell number,[1]; [15],1
same,normalised cell number,[1]; [16],1.07
same,luciferase signal,[2],68 AU (inactive)
COc1ccc(-c2cc(=O)c3c(OC)c(OC)c(OC)cc3o2)cc1OC,red/green cell ratio (normalised),[1],1.21 (inactive)
same,normalised cell number,[1]; [15],0.9
same,normalised cell number,[1]; [16],1.08
same,luciferase signal,[2],36 AU (inactive)
CC(=O)OCC(OC(C)=O)C(OC(C)=O)C(OC(C)=O)C(OC(C)=O)C(COC(C)=O)OC(C)=O (stereo unspecified),red/green cell ratio (normalised),[1],1.06 (inactive)
same,normalised cell number,[1]; [15],0.99
same,normalised cell number,[1]; [16],1.05
same,luciferase signal,[2],80 AU (inactive)
CC(C)c1ccc2c(c1)CCC1C(C)(C(N)=O)CCCC21C (stereo unspecified),red/green cell ratio (normalised),[1],1.04 (inactive)
same,normalised cell number,[1]; [15],1.22
same,normalised cell number,[1]; [16],1.27
same,luciferase signal,[2],64 AU (inactive)
O=C(O)c1ccc2c(c1)OCO2,red/green cell ratio (normalised),[1],1.05 (inactive)
same,normalised cell number,[1]; [15],1
same,normalised cell number,[1]; [16],1.05
same,luciferase signal,[2],48 AU (inactive)
O=C(/C=C/c1ccccc1)c1ccc(O)cc1O,red/green cell ratio (normalised),[1],0.95 (inactive)
same,normalised cell number,[1]; [15],1.05
same,normalised cell number,[1]; [16],1
same,luciferase signal,[2],52 AU (inactive)
CC(=O)O[C@H]1CC[C@@]2(C)C(C[C@@H](OC(C)=O)[C@]3(C)C2CC[C@@]2(C)[C@H](c4ccoc4)OC(=O)[C@H]4O[C@]423)C1(C)C (stereo partly specified),red/green cell ratio (normalised),[1],1.12 (inactive)
same,normalised cell number,[1]; [15],1
same,normalised cell number,[1]; [16],1.12
same,luciferase signal,[2],60 AU (inactive)
COc1cc(OC)c(C(C)=O)c(O)c1C,red/green cell ratio (normalised),[1],0.96 (inactive)
same,normalised cell number,[1]; [15],0.98
same,normalised cell number,[1]; [16],0.94
same,luciferase signal,[2],32 AU (inactive)
COc1ccc(/C=C/C(=O)c2cc(O)ccc2O)cc1,red/green cell ratio (normalised),[1],0.92 (inactive)
same,normalised cell number,[1]; [15],1.12
same,normalised cell number,[1]; [16],1.03
same,luciferase signal,[2],80 AU (inactive)
COc1ccc(-c2oc3cc(OC)c(OC)c(OC)c3c(=O)c2OC)cc1OC,red/green cell ratio (normalised),[1],1.2 (inactive)
same,normalised cell number,[1]; [15],0.9
same,normalised cell number,[1]; [16],1.08
same,luciferase signal,[2],32 AU (inactive)
COc1cc(OC)c2c(=O)c(O)c(-c3ccc(OC)c(OC)c3)oc2c1,red/green cell ratio (normalised),[1],0.83 (inactive)
same,normalised cell number,[1]; [15],1.23
same,normalised cell number,[1]; [16],1.02
same,luciferase signal,[2],64 AU (inactive)
CC(=O)O[C@H]1CC[C@@]2(C)C(C[C@@H](OC(C)=O)[C@@]3(C)C4=CC(=O)O[C@@H](c5ccoc5)[C@]4(C)CCC23)C1(C)C (stereo partly specified),red/green cell ratio (normalised),[1],0.88 (inactive)
same,normalised cell number,[1]; [15],0.93
same,normalised cell number,[1]; [16],0.82
same,luciferase signal,[2],28 AU (inactive)
C=CCS(=O)C[C@H](N)C(=O)O (stereo partly specified),red/green cell ratio (normalised),[1],0.94 (inactive)
same,normalised cell number,[1]; [15],1.04
same,normalised cell number,[1]; [16],0.98
same,luciferase signal,[2],128 AU (inactive)
CC(=O)Oc1cc(OC(C)=O)c2c(c1)O[C@H](c1ccc(OC(C)=O)c(OC(C)=O)c1)[C@@H](OC(C)=O)C2,red/green cell ratio (normalised),[1],0.85 (inactive)
same,normalised cell number,[1]; [15],0.98
same,normalised cell number,[1]; [16],0.84
same,luciferase signal,[2],16 AU (inactive)

# — PubChem BioAssay
